Test results: PubChem BioAssay AID1053122 (Broad Institute, 2014)
Entries with a potency or affinity are not part of this list.

Assay: CTGF mRNA reduction in DLD1 cells – cell-based, DLD1 colon cancer, RT-qPCR, cherry-pick, dose response (AID 1053122)
Conditions: DLD1 CTGF mRNA (YAP1 pathway), 24 h; series mostly up to 26 µM; CTGF expression fold change (lower = inhibition): at the top concentration;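 active = CTGF level falls with dose and the fitted half-maximal dose is at most twice the top valid dose; inconclusive = flat fit with 30 to 70% drop, or a poor fit; inactive = the rest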

CTGF expression fold change (lower = inhibition), inactive:
C[C@@H]1CN([C@@H](C)CO)C(=O)c2cc(C#Cc3ccccc3)cnc2O[C@@H]1CN(C)C(=O)c1ccccc1 0.83 unspecified
COc1ccc2c3c(n(C)c2c1)[C@H](CO)N(S(C)(=O)=O)CC31CCN(C(=O)Nc2cccc(F)c2)CC1 0.819 unspecified
CC(C)(C)[S@](=O)N1Cc2cc(C(=O)NCc3ccccn3)nc(-c3cccc(-c4ccccc4F)c3)c2[C@@H]1CCO 0.92 unspecified
Cc1ccc(S(=O)(=O)N2CC[C@H]3[C@H](CO)Nc4ccc(-c5cccc(C(=O)N(C)C)c5)cc4[C@H]32)cc1 0.486 unspecified
O=C(CC1CC1)N1CC(=O)N2[C@@H](CO)[C@H](c3ccc(/C=C/c4ccccc4)cc3)[C@@H]2C1 0.997 unspecified
COc1cccc(C#Cc2ccc3c(c2)O[C@@H](CN(C)C(=O)CN2CCOCC2)[C@@H](C)CN([C@@H](C)CO)S3(=O)=O)c1 1.13 unspecified
O=C(Nc1ccc2c(c1)[C@H]1C[C@@H](CC(=O)N3CCc4ccccc4C3)O[C@@H](CO)[C@H]1O2)c1ccc2c(c1)OCO2 0.505 unspecified
C/C=C/c1cccc(-c2nc(C(=O)Nc3nccs3)cc3c2[C@@H](CCO)N(C(=O)NC(C)C)C3)c1 0.85 unspecified
CCS(=O)(=O)Nc1ccc2c(c1)C(=O)N(C)[C@H]1CC[C@H](CC(=O)N3CCN(C)CC3)O[C@H]1CO2 0.968 unspecified
CC(C)(C)[S@](=O)N1Cc2cc(C(=O)NCCc3ccncc3)nc(-c3cccc(-c4cccc(C#N)c4)c3)c2[C@@H]1CCO 0.654 unspecified
C[C@H](O)C#Cc1ccc([C@H]2[C@@H](CO)N3CCCCN(C(=O)c4ccc5c(c4)OCO5)C[C@@H]23)cc1 0.846 unspecified [at 23.5 µM]
O=S(=O)(c1ccccc1)N1CCCCN2[C@H](C1)[C@@H](c1ccc(C#CC3CCCC3)cc1)[C@@H]2CO 0.972 unspecified
Cc1ccc(S(=O)(=O)Nc2ccc3c(c2)C(=O)N([C@H](C)CO)C[C@@H](C)[C@H](CN(C)S(=O)(=O)c2cccs2)OCCCC[C@@H](C)O3)cc1 0.627 unspecified
NCC[C@H]1CC[C@@H](NC(=O)NC2CCCCC2)[C@H](CO)O1 0.998 unspecified
CNC[C@H]1Oc2c(NC(=O)Nc3cccc4ccccc34)cccc2C(=O)N([C@H](C)CO)C[C@@H]1C 0.813 unspecified
COc1ccc(CN(C)C[C@H]2Oc3ccc(NC(=O)Nc4ccc5c(c4)OCO5)cc3CC(=O)N([C@@H](C)CO)C[C@H]2C)cc1 0.724 unspecified
CC(C)(C)[S@@](=O)N1Cc2cc(C(=O)NCCc3ccncc3)nc(-c3cccc(-c4cccc(C#N)c4)c3)c2[C@H]1CCO 0.415 unspecified
COCC(=O)N1CC[C@@H]2[C@H](CO)Nc3ccc(C#Cc4ccc(F)cc4)cc3[C@@H]21 0.472 unspecified
O=C(Nc1cccc(F)c1)N1CCCCN2[C@H](C1)[C@H](c1ccc(C#Cc3cccnc3)cc1)[C@@H]2CO 0.636 unspecified
Cc1cccc(-c2ccc([C@@H]3[C@@H](CO)N4CCCCN(S(=O)(=O)c5ccccc5F)C[C@@H]34)cc2)c1 0.684 unspecified
O=C(Nc1ccc(C(F)(F)F)cc1)Nc1ccc2c(c1)[C@H]1C[C@H](CC(=O)N3CCc4ccccc4C3)O[C@@H](CO)[C@H]1O2 0.502 unspecified
COc1cccc(-c2ccc([C@@H]3[C@@H](C#N)N(C(=O)Cc4ccncc4)[C@@H]3CO)cc2)c1 1.22 unspecified
C[C@@H]1CC=CC[C@@H](c2cccc(Cl)c2)NC(=O)[C@@H](Cc2ccccc2)N(C)C(=O)c2ccccc2O1 (mixture of isomers) 0.488 unspecified
CCC(=O)N1Cc2cc(C(=O)NCc3cccc(F)c3)nc(-c3cccc(C4=CCCC4)c3)c2[C@H]1CCO 0.82 unspecified
C[C@H](CO)N1C[C@H](C)[C@H](CN(C)Cc2ccc(Oc3ccccc3)cc2)OCc2ccccc2-c2ccccc2C1=O 0.56 unspecified [at 23.5 µM]
CN(C)C(=O)c1ccc(-c2cccc(-c3nc(C(=O)NCc4ccccc4)cc4c3[C@@H](CCO)N([S@](=O)C(C)(C)C)C4)c2)cc1 1.62 unspecified
CCCNC(=O)N1[C@H](C#N)[C@@H](c2ccc(C#Cc3cccc(F)c3)cc2)[C@@H]1CO 0.779 unspecified
